Marburg entry inh: inhibitors of Marburg virus binding or cell entry; Marburg virus pseudotyped entry inhibition, cell reporter; Potency, µM (top dose mostly 37.8 µM), usual class: inhibitors; 1.8% of 300,000 active; calls by dose curve; tested in HEK293 cells
HCMV inh: inhibitors of human cytomegalovirus; 4.5% of 410,000 active; HFF cells, HCMV-luciferase reporter, 72 h; active compounds read low; activity change, negative = inhibition, % at 57.5 µM; in the data active means activity change below about -60%; inconclusive means no clear call, values can overlap the other calls; inactive means above about -39%
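HFF cells seeded 16 h at 37C, treated with compounds, infected with luciferase-reporter HCMV at MOI 1 PFU/cell; luciferase read at 72 h post infection, normalized to buffer-only and Salinomycin controls.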
VACV Venus inh: inhibitors of vaccinia virus (Venus reporter); Vaccinia virus Venus reporter expression, fluorescence; Potency, µM (titrated, usually from 36.5 µM), hits mostly inhibitors; 0.46% of 330,000 active; calls by dose curve; tested in A549 cells; further: nearly all actives have a fitted effect of over 30% in size
Vaccinia mCherry: vaccinia inhibition (mCherry reporter). Potency, µM (top dose mostly 36.5 µM), most hits filed as inhibitors. Vaccinia virus mCherry reporter infection, fluorescence. AID 720579. 0.63% of 310,000 active; calls by dose curve; tested in A549 cells; further: nearly all actives have a fitted effect of over 35% in size
LASV entry inh: inhibitors of Lassa virus binding or cell entry. Lassa virus pseudotype entry inhibition, cell reporter. Potency, µM (titrated, usually from 37.9 µM), most hits filed as inhibitors. 1.2% of 300,000 active. AID 540256; calls by dose curve; tested in HEK293 cells; further: nearly all actives have a fitted effect of over 50% in size
FMDV inh: foot and mouth disease virus antiviral activity | FMDV antiviral cell-based qHTS | Potency, µM (highest dose often 57.9 µM), usual class: inhibitors | 1.2% of 410,000 active | AID 1159524; calls by dose curve; tested in HEK293T cells; further: read-out not given here; nearly all actives have a fitted effect of over 45% in size
Large screens that a line does not name were inactive. The list is not random: actives were taken first. Their share in the collection is about 6.5%.

COc1cccc(/C=N/NC(=O)c2cnccn2)c1O	Vaccinia mCherry 4.5µM (no result: Marburg entry inh, LASV entry inh)
O=C(Nc1ncc(Cc2ccccc2)s1)C1CCN(C(=O)c2ccco2)CC1	none (no result: Marburg entry inh, HCMV inh, LASV entry inh, FMDV inh)
Cc1cccc(CNC(=O)CSCc2cnn(-c3ccccc3)c2-n2cccc2)c1	none
c1ccc2c(c1)ccn2-n1ccc2ccccc21	Vaccinia mCherry inconclusive (no result: Marburg entry inh, HCMV inh, LASV entry inh, FMDV inh)
COc1ccc(C2=Nn3c(nnc3-c3ccccc3F)SC2)cc1OC1CCCC1	HCMV inh -75 (no result: Marburg entry inh, VACV Venus inh, Vaccinia mCherry, LASV entry inh)
CC(=O)NCCNc1ncnc2ccc(-c3ccccc3C#N)cc12	none (no result: Marburg entry inh, HCMV inh, VACV Venus inh, Vaccinia mCherry, LASV entry inh)
COc1ccccc1N1CCN(S(=O)(=O)c2cc(C(=O)Nc3ccc(Oc4ccccc4)cc3)ccc2F)CC1	HCMV inh -67.1, LASV entry inh inconclusive, FMDV inh inconclusive (no result: Marburg entry inh)
CC(C)CNC(=S)Nc1ccc(Oc2ccccc2)cc1	Marburg entry inh inconclusive, HCMV inh -63
COc1ccc2nc(NC(=O)c3ccccc3C(=O)O)sc2c1	none (no result: Marburg entry inh, VACV Venus inh, Vaccinia mCherry, LASV entry inh)
COCCNC(=O)/C(C#N)=C/c1ccc(O)c([N+](=O)[O-])c1	none (no result: Marburg entry inh, LASV entry inh)
Cc1cccc2cc(CN(C(=O)c3ccc(-c4ccc(F)cc4)cc3)C3CC3)c(N3CCC(O)CC3)nc12	Vaccinia mCherry inconclusive (no result: Marburg entry inh, HCMV inh, LASV entry inh)
COc1cc(Br)cc(/C=N/NC(=O)Cc2ccccc2)c1O	VACV Venus inh inconclusive, Vaccinia mCherry inconclusive, LASV entry inh 13µM
COc1cc(C(=O)N2CC(=O)Nc3ccccc32)cc(OC)c1OC	none (no result: Marburg entry inh, LASV entry inh)
COc1ccc2nc(C)cc(N/N=C/c3cccc(OC)c3O)c2c1	Marburg entry inh inconclusive, VACV Venus inh inconclusive, Vaccinia mCherry 1µM, LASV entry inh inconclusive
CN1CCN(CCCNC(=O)c2ccc(CSCc3cccc(Cl)c3)o2)CC1	Marburg entry inh inconclusive, LASV entry inh 11µM (no result: Vaccinia mCherry)
Cc1ccc(CSC2=Nc3ccccc3C3=NC(CCC(=O)NCCc4ccccc4)C(=O)N23)cc1 (configuration not stated)	HCMV inh -90, LASV entry inh inconclusive, FMDV inh inconclusive (no result: Marburg entry inh)
COc1cc(NC(=O)Cn2nc(C(F)(F)F)c(Br)c2C)cc([N+](=O)[O-])c1	Marburg entry inh inconclusive, HCMV inh -96, VACV Venus inh inconclusive, FMDV inh 40µM
O=C(/C=C/c1ccccc1Cl)c1cccnc1	Marburg entry inh inconclusive, LASV entry inh inconclusive, FMDV inh 14µM (no result: Vaccinia mCherry)
Nc1cc(=O)[nH]c(=S)[nH]1	none (no result: Marburg entry inh, HCMV inh, LASV entry inh, FMDV inh)
COc1ccc(OC)c(C(=O)NC2CC(C)(C)Cc3c2cnn3-c2ccccc2)c1 (configuration not stated)	HCMV inh -77, FMDV inh inconclusive (no result: Marburg entry inh, VACV Venus inh, Vaccinia mCherry, LASV entry inh)
CC1Cc2cc(-c3csc(NC(=O)Cc4ccccc4)n3)ccc2N1S(C)(=O)=O (configuration not stated)	Marburg entry inh 10µM, HCMV inh -98, VACV Venus inh inconclusive, Vaccinia mCherry inconclusive, LASV entry inh inconclusive (no result: FMDV inh)
Cc1nn(-c2ccc3ccccc3c2)c(=O)c2ccccc12	none (no result: Marburg entry inh, LASV entry inh)
COc1ccc(CCNc2ncnc3c2cnn3-c2ccc(C)c(Cl)c2)cc1	none (no result: Marburg entry inh)
O=C1C=CC(O)C2(CO)OC12 (configuration not stated)	FMDV inh 28.2µM (no result: Marburg entry inh, LASV entry inh)
O=C(Nc1ccc(F)cc1F)c1ccc2c(c1)CCN2S(=O)(=O)c1ccc(Cl)cc1	LASV entry inh inconclusive
O=C(CCn1c(=O)c2sccc2n(Cc2cccc(F)c2)c1=O)NCc1ccc2c(c1)OCO2	none
Cc1cccc(N2CCN(c3ncnc4c3cnn4-c3ccc(Cl)cc3)CC2C)c1 (configuration not stated)	FMDV inh 32µM (no result: Marburg entry inh)
CN(c1ccccc1)S(=O)(=O)c1ccc(NC(=O)c2ccc(-c3ccccc3)cc2)cc1	HCMV inh -96, VACV Venus inh inconclusive, FMDV inh inconclusive
O=S(=O)(c1ccc(NC(=S)NC23CC4CC(CC(C4)C2)C3)cc1)N1CCCCC1	HCMV inh -90.2, VACV Venus inh inconclusive (no result: Marburg entry inh, LASV entry inh)
CCCCOc1ccc(C(=O)Nc2ccc3c(c2)N(C(C)=O)CCC3)cc1	HCMV inh inconclusive, FMDV inh 3.2µM (no result: Marburg entry inh)
CN1CCCCCC1C(=O)NCC1Cc2cc(-c3cnccn3)ccc2O1 (configuration not stated)	none (no result: Marburg entry inh, HCMV inh, LASV entry inh)
COc1cccc(CN2C(=O)c3cccc(N)c3C2=O)c1	none
COc1ccc(C2=NC3(CCCCCC3)N(CC(=O)Nc3cccc(Cl)c3)C2=O)cc1	HCMV inh -90.6, LASV entry inh inconclusive, FMDV inh inconclusive
CC(=O)c1ccc(-c2ccc(C(=O)NCC(c3ccc(F)cc3)N3CCOCC3)o2)cc1 (configuration not stated)	Marburg entry inh inconclusive
COc1cc(C2C3=C(COC3=O)OC(C)(C)Oc3cc4c(cc32)OCO4)cc(OC)c1OC (configuration not stated)	Marburg entry inh inconclusive, HCMV inh -80, VACV Venus inh inconclusive, Vaccinia mCherry inconclusive, LASV entry inh inconclusive
COc1cccc(Nc2ncc3nc(C)c(=O)n(CCC#N)c3n2)c1	none (no result: Marburg entry inh, HCMV inh, VACV Venus inh, Vaccinia mCherry, LASV entry inh)
COc1ccccc1OC(C)C(=O)N1CC(=O)Nc2ccccc21 (configuration not stated)	HCMV inh -72
Cc1ccc(NC(=O)C2CCCN2S(=O)(=O)c2ccc3nc(-c4ccccc4)[nH]c3c2)cc1F (configuration not stated)	HCMV inh -84, LASV entry inh inconclusive, FMDV inh inconclusive (no result: Marburg entry inh)
O=C(c1cnccn1)N1CCC2(CCCN(c3ccc(-c4ccccc4)cc3)C2)CC1	none (no result: Marburg entry inh, HCMV inh, VACV Venus inh, Vaccinia mCherry, LASV entry inh)
N[C@@H](CCC(=O)N[C@@H](CSN=O)C(=O)NCC(=O)O)C(=O)O	none (no result: Marburg entry inh, LASV entry inh)
CC(=O)CSc1ncnc2scc(-c3ccc(F)cc3)c12	none
CCN(CC)c1c([N+](=O)[O-])c(=O)n(C)c2ccccc12	Marburg entry inh inconclusive, FMDV inh inconclusive
COc1cccc(CNC(=O)CCC2CCCN(C(=O)c3cc4ccccc4o3)C2)c1 (configuration not stated)	Marburg entry inh 11µM, LASV entry inh inconclusive
CC(C)CNCC(=O)N1c2ccccc2Sc2ccccc21	Marburg entry inh inconclusive, HCMV inh -71
O=C(Nc1ccc(F)cc1)N[C@H]1CC[C@@]23CCCN2C(=O)CCC[C@H]3C1Cc1ccccc1 (some centres not stated)	none (no result: Marburg entry inh, VACV Venus inh, Vaccinia mCherry, LASV entry inh, FMDV inh)
O=C(c1ccc2c(c1)N(Cc1ccccc1F)C(=O)c1ccccc1S2(=O)=O)N1CCN(c2ccccn2)CC1	none
COc1cccc(C(=O)c2sc(Nc3ccc(F)c(Cl)c3)nc2N)c1	none (no result: Marburg entry inh)
OC(c1cc(-c2cccc(Cl)c2)nc2ccccc12)C1CCCCN1 (configuration not stated)	Marburg entry inh 11µM, HCMV inh -98, Vaccinia mCherry inconclusive, LASV entry inh inconclusive, FMDV inh inconclusive
CC1(C)N=C(N)N=C(N)N1c1cccc(CC(=O)Nc2ccccc2)c1	HCMV inh -82.0, VACV Venus inh inconclusive (no result: Marburg entry inh, LASV entry inh)
c1coc(-c2ccc3nncn3c2)c1	none (no result: Marburg entry inh, LASV entry inh)
O=C(Nc1ccc(CN2CCOCC2)cc1)c1ccc(Cl)cc1	HCMV inh inconclusive (no result: Marburg entry inh, VACV Venus inh, Vaccinia mCherry, LASV entry inh)
O=C1CSc2ccc(C(=O)N3CCCCC3)cc2N1	HCMV inh -68 (no result: Marburg entry inh, LASV entry inh)
